# Records with an inconclusive call do not appear. Unmarked numbers belong to inactive results. Calls follow the shape of the dose curve; as a rule, active = well fitted cell-killing curve with a large enough effect in the repeat runs; inconclusive = weak or mixed curves, or effect the other way; inactive = no such curve, though single readings can be large or run the other way.
# Assay: qHTS assay to identify small molecule agonists of the RXR signaling pathway - cell viability counter screen (AID 1159529); also: nearly all actives have a fitted effect of over 50% in size
# Conditions: RXR-alpha-bla HEK293T viability, CellTiter-Glo, 16 h; series mostly up to 76.8 µM; activity change, negative = cytotoxicity: at the top concentration
# Source text: National Center for Advancing Translational Sciences [NCATS]
# NIH Chemical Genomics Center [NCGC]
# U.S. Environmental Protection Agency [EPA]
# National Institutes of Environmental Health Sciences [NIEHS]
# National Toxicology Program [NTP]
# U.S. Food and Drug Administration [FDA]
# The Retinoid X receptor (RXR), a nuclear hormone receptor expressed in liver, spleen, placenta, epidermis, central nervous system. These receptors are able to form homo and heterodimers with other nuclear receptors and due to this heterodimerizing ability, RXR functions as master regulators producing diverse physiological effects. Three subtypes of RXR exist; alpha, beta and gamma. Retinoid X receptor alpha (RXR-alpha) has potential roles in metabolic signaling pathways, skin alopecia, dermal cysts, cardiac development, insulin sensitization etc. Therefore screening environmental chemicals on RXR-alpha signaling can be used for the studies focused on such therapeutic applications. For quantification of RXR-alpha ligands signaling, GeneBLAzer RXR alpha-UAS-bla HEK 293T (Life Technologies, Carlsbad, CA) cells containing a beta-lactamase reporter-gene under control of Retinoid X receptor-alpha response element were used to screen Tox21 10K library. The cytotoxicity of the Tox21 compound library against the RXR-alpha HEK 293T cell line was tested in parallel by measuring cell viability using CellTiter-Glo assay (Promega Corporation, Madison, WI) in the same wells.
# Tox21 Assay Protocol Summary:
# RXR-alpha HEK 293T cells were dispensed at 2,000 cells/6 uL of assay medium containing 2% charcoal-stripped FBS using a Multidrop Combi (ThermoFisher Scientific, Waltham, MA) dispenser. The assay was performed in black wall/clear-bottom 1536-well plates (Greiner Bio-One North America Inc. Monroe, NC). Tetraoctyl ammonium bromide was used as a positive control in the cytotoxicity screen. After the assay plates were incubated at 37 C and 5% CO2 for 5 hr, 23 nL of compounds dissolved in DMSO, positive control or DMSO only were transferred to the assay plate by a Pintool station (Kalypsys, San Diego, CA). The assay plates were incubated at 37 C and 5% CO2 for 16 hr. One uL of LiveBLAzer B/G FRET substrate (Life Technologies) was added using a Flying Reagent Dispenser (FRD) (Aurora Discovery, San Diego, CA) and the plates were incubated at room temperature for 2 hr. Fluorescence intensity (405 nm excitation, 460/530 nm emission) was measured using an Envision plate reader (PerkinElmer, Shelton, CT). For cytotoxicity, 4 uL/well of CellTiter-Glo reagent was added into the assay plates using an FRD. After 30 min incubation at room temperature, the luminescence intensity was measured using a ViewLux plate reader (PerkinElmer).
# % is scaled to controls: 0 for no effect and ±100 for the full control effect.
row,SMILES,"activity change, negative = cytotoxicity"
1,Cc1[nH]cnc1-c1ccc(Cl)cc1,1.07% [at 35.3 µM]
2,CC1=C(C(=O)O)N2C(=O)[C@@H](NC(=O)[C@H](N)c3ccc(O)cc3)[C@H]2SC1,4.46% [at 35.3 µM]
3,CC(=O)Nc1ccc(S(=O)(=O)Cl)cc1,2.77%
4,CN(C)c1ccc(C=O)cc1,1.76%
5,CCCCOCCOC(=O)COc1nc(Cl)c(Cl)cc1Cl,0.635%
6,CCc1ccc(C=O)cc1,-0.254%
7,CNC(=O)[C@H]1O[C@@H](n2cnc3c(NCc4cc(Cl)ccc4OCc4cc(C)no4)ncnc32)[C@H](O)[C@@H]1N,-11.4%
8,O=C1CCCC(=O)O1,10.2%
9,CN1CCN(CC(=O)N2c3ccccc3C(=O)Nc3cccnc32)CC1,0.873% [at 6.97 µM]
10,COc1cc2c(cc1OC)[C@@H]1CC(=O)[C@@H](CC(C)C)CN1CC2,-5% [at 35.3 µM]
11,O=C1O[C@@H]2[C@@H](O)[C@H](O)O[C@@H]2[C@H]1O,1.07%
12,O=C(O)c1cc(Br)c(O)c(Br)c1,2.05%
13,NCCS,6.3% [at 35.3 µM]
14,O=C(NCC(O)CO)c1c(I)c(C(=O)NCC(O)CO)c(I)c(N(CCO)C(=O)CO)c1I (stereo not given),1.82% [at 35.3 µM]
15,C[C@@H]1O[C@@H](O[C@@H]2[C@@H](O)[C@H](OCCc3ccc(O)c(O)c3)O[C@H](CO[C@@H]3O[C@H](CO)[C@@H](O)[C@H](O)[C@H]3O)[C@H]2OC(=O)/C=C/c2ccc(O)c(O)c2)[C@H](O)[C@H](O)[C@H]1O,-0.152%
16,COC(=O)CCCCCCCC(=O)OC,2.38%
17,CCCCCCOc1ccccc1C(N)=O,1.11% [at 35.3 µM]
18,Cc1ccccc1N=O,4.39%
19,CCCCCCCCCCCCCC,2.93%
20,CCCC(=O)C(C)=O,2.25%

row,SMILES,"activity change, negative = cytotoxicity"
1,CCCCCCCCC1CCC(=O)O1 (stereo not given),-4.78%
2,CC1=CCC(C(C)C)=CC1,-1.55%
3,Oc1cn2c(n1)Nc1ccc(Cl)c(Cl)c1C2,-0.221% [at 15.8 µM]
4,CCOC(=O)[C@H](CCc1ccccc1)N[C@@H](C)C(=O)N1C(=O)N(C)C[C@H]1C(=O)O,-1.72% [at 35.3 µM]
5,CC(C)OC(=O)CCCCC(=O)OC(C)C,11.7%
6,C=C(C)C(=O)OCCN(CC)CC,7.97%
7,CCCCCCN,-17.4%
8,CC(C)C(=O)OCc1cccc(OC(=O)[C@@H]2N3C(=O)[C@@H](NC(=O)Cc4ccccc4)[C@H]3SC2(C)C)c1,-4.85% [at 35.3 µM]
9,C=Cc1ccccn1,18.1%
10,COCCc1ccc(OCC2CO2)cc1 (stereo not given),1.07% [at 35.3 µM]
11,CC(C)NCC(O)COc1ccc(COCCOC(C)C)cc1 (stereo not given),0.974% [at 35.3 µM]
12,Cc1ccc(C=O)cc1C,-6.42%
13,N#Cc1ccc(C(=O)O)cc1,-7.81%
14,CCOC(=O)c1ccc(OC(=O)CCCCCN=C(N)N)cc1,-15.1% [at 35.3 µM]
15,C[Si](C)(C)C,2.09%
16,CCC(C=O)CC,-8.67%
17,CCOc1cc(NC(C)=O)ccc1C(=O)OC,-0.0858% [at 35.3 µM]
18,O=C(NCCc1c[nH]c2ccccc12)c1cccnc1,-3.31% [at 35.3 µM]
19,CCCCNC1CC(C)(C)NC(C)(C)C1,-1.96%
20,O=C(O)c1cc(Cl)cc([N+](=O)[O-])c1Cl,9.69%
